Assay in all cases: NCI-60 one-dose screen, 48 h (100 = growth as untreated, 0 = no growth, -100 = all killed)
Test [1] has as its system HCT-15 colon. The conditions noted are these: 10 µM unless noted.
Test [2] has as its system HT29 colon. The following applies: 10 µM unless noted.
Test [3] deals with SNB-75 CNS. The conditions noted are these: 10 µM unless noted.
Test [4] has as its system SNB-19 CNS. The conditions noted are these: 10 µM unless noted.
In test [5] the test system is U251 CNS. The conditions noted are these: 10 µM unless noted.
Test [6] relates to PC-3 prostate. The following applies: 10 µM unless noted.
The test system of test [7] is SK-MEL-5 melanoma. The conditions noted are these: 10 µM unless noted.
Test [8] has as its system UACC-62 melanoma. The conditions noted are these: 10 µM unless noted.
For test [9], the system named is LOX IMVI melanoma. The conditions noted are these: 10 µM.
The test system of test [10] is SK-MEL-28 melanoma. The conditions noted are these: 10 µM unless noted.
Test [11] has as its system SK-MEL-2 melanoma. The following applies: 10 µM unless noted.
Test [12] relates to SN12C renal. The following applies: 10 µM unless noted.
Test [13] has as its system UO-31 renal. The conditions noted are these: 10 µM unless noted.
The test system of test [14] is TK-10 renal. The following applies: 10 µM unless noted.
In test [15] the test system is ACHN renal. The following applies: 10 µM unless noted.
Test [16] deals with CAKI-1 renal. The conditions noted are these: 10 µM unless noted.
Test [17] concerns A498 renal. The following applies: 10 µM unless noted.
The test system of test [18] is CCRF-CEM leukemia. The following applies: 10 µM unless noted.
The test system of test [19] is MOLT-4 leukemia. The following applies: 10 µM unless noted.
Test [20] deals with EKVX NSCLC. The conditions noted are these: 10 µM unless noted.

The structures appear in SMILES notation. Compounds without any hit were thinned out: in the full panel of roughly 83,000, 20% have a hit.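 Single-concentration screen, 48 h exposure, 96-well plates. Endpoint: percent growth. Below 10 = active.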 Values without a mark were called inactive. Activity calls are given as the source filed them.

Drawing on PubChem BioAssay (NCI), this text covers growth for 9 compounds.

As to `Ic1cccs1`, the growth in test [1] is 109%; in test [2], 94.2%; in test [3], 105%; in test [4], 99.6%; in test [5] it was 96.3%; in test [6], 99.5%. In addition, the growth in [7] is 104%; in test [8], 98.5%; in [9], 96.9%; in [10], 111%; in test [11] it was 97.9%; in [12], 98.9%. Further, the growth in test [13] was 90.5%; in test [14], 95.8%; in [15], 103%; in [16] it was 101%; in [17], 96.5%; in [18], 96%. Moreover, the growth in test [19] is 98.9%.
Regarding `COc1ccc2c(Cl)cc(NC(=O)Nc3c(C)cccc3C)nc2c1`, the growth is 95.7% in [1]; 88% in test [2]; -24.7% (active) in test [3]; 79.3% in [4]; 76.1% in test [5]; 72.4% in test [6]. Also, the growth in [7] is 63.6%; in [8] it was 87.7%; in [9], 60.7%; in test [10] it was 97%; in [11], 106%; in test [12] it was 82.6%. The growth is 14.4% in [13]; 35% in test [14]; 41.9% in test [15]; 11.1% in test [16]; 36.1% in test [17]; 86.5% in test [18]. For the same compound, the growth in test [19] was 81.6%.
With `CC(C)=CCC[C@@H](C)[C@H]1CC[C@@]2(C)C3=C(CC[C@]12C)[C@@]1(C)CC[C@H](O)C(C)(C)[C@@H]1CC3`, the growth in test [1] was 97.9%; in [2], 90.1%; in test [3], 92.7%; in [4], 105%; in test [5] it was 99.2%; in test [6], 101%. Also, the growth in test [7] was 104%; in test [8], 101%; in test [9], 103%; in test [10], 104%; in [11], 118%; in test [12], 102%. For the same compound, the growth in [13] is 111%; in test [14], 112%; in test [15], 101%; in test [16], 99.1%; in test [17], 114%; in test [19] it was 99%.
On to `CCCCCCCCCCCCCCCCCC(=O)NCCNC(=O)CCCCCCCCCCCCCCCCC`, for which the growth in test [1] was 95.1%; in [2], 49.1%; in test [3] it was 82.8%; in test [4] it was 108%; in test [5] it was 94.5%; in [6], 65%. In addition, the growth in test [7] is 102%; in test [8], 104%; in test [9], 61.4%; in test [10], 105%; in test [11], 90.2%; in test [12], 97.2%. Moreover, the growth in test [13] is 49%; in [14], 106%; in [15], 86.2%; in test [16], 83.3%; in test [17] it was 101%; in test [18], 61.9%. Also, in test [19], the growth was 67.2%.
As to `O=Cc1ccc(F)cc1`, the growth in [1] is 93.4%; in test [2], 103%; in test [3], 90.3%; in test [4], 103%; in [5], 101%; in test [6], 101%. The growth in [7] was 99.8%; in test [8], 102%; in test [9], 101%; in [10], 102%; in test [11], 129%; in [12], 98%. Further, the growth in test [13] is 82%; in test [14], 113%; in test [15], 95.6%; in test [16], 88.4%; in test [17], 103%; in test [19], 110%.
Regarding `Cc1ccc(C)c2c1CCC2=O`, the growth was 100% in test [1]; 105% in [2]; 86.1% in [3]; 93% in [4]; 103% in test [5]; 98.6% in test [6]. Also, the growth was 97.5% in test [7]; 99.9% in test [8]; 96.2% in test [9]; 104% in test [10]; 122% in [11]; 102% in test [12]. Also, the growth in test [13] was 90.6%; in test [14] it was 105%; in test [15] it was 102%; in [16] it was 95.9%; in [17] it was 56.8%; in test [18] it was -32.7% (active). For the same compound, the growth in test [19] was 121%.
As for `C1C[S+]2CC[S+]1CC2`, the growth in test [1] was 105%; in test [2], 98.9%; in test [3] it was 117%; in test [4] it was 103%; in test [5], 96.4%; in [6], 101%. Moreover, the growth was 98.8% in test [7]; 104% in test [8]; 95.8% in test [9]; 118% in test [10]; 101% in test [11]; 101% in [12]. For the same compound, the growth is 106% in test [13]; 97.9% in test [14]; 99.2% in test [15]; 108% in [16]; 105% in test [17]; 89.9% in [18]. Moreover, the growth in test [19] was 100%.
`O=c1[nH]c(=O)c2cc(Cl)cc(Cl)c2[nH]1`: the growth is 107% in test [1]; 106% in [2]; 68.2% in test [3]; 95% in test [4]; 103% in test [5]; 93.7% in [6]. Moreover, the growth in test [7] is 103%; in test [8], 96.7%; in test [9] it was 120%; in test [10], 124%; in test [20], 92.7%; in test [12] it was 91%. Further, the growth in [13] was 75.3%; in test [14], 97.6%; in test [15], 103%; in test [16] it was 92%; in test [18] it was 99.6%; in [19], 95.7%.
Take `Clc1ccc(-c2noc(/C=C\c3ccccc3)n2)cc1`: the growth is 95% in test [1]; 102% in test [2]; 103% in [3]; 102% in test [4]; 91.2% in test [5]; 102% in test [6]. Moreover, the growth in [7] is 97.6%; in [8] it was 100%; in [9], 97.5%; in [10] it was 106%; in test [12], 105%; in test [13], 83.5%. For the same compound, the growth is 115% in [14]; 98.3% in test [15]; 96.1% in test [16]; 93.7% in [17]; 92.3% in test [18]; 98.4% in test [19].
